Bioassay records deposited in PubChem BioAssay by National Center for Advancing Translational Sciences (NCATS).
Six1-Eya2 inh = Six1/Eya2 interaction inhibition; Q15475+O00167; AlphaScreen GST-Six1/His-Eya2 binding, biochemical; stronger effect = lower value; activity change, % (concentration not given with the values); actives 0.56% (n = 360,000); AID 651725; in the data active means activity change below about -65%; inconclusive means mostly about -30% to -63%
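Homogeneous AlphaScreen proximity assay pairing GST-Six1 with His-tagged Eya2 (added as 5X mix: 250 nM and 500 nM) in 50 mM Tris pH 8.0, 300 mM NaCl, 1 mM TCEP. Glutathione donor and nickel acceptor beads; 1 h, 37 °C, dark.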
CtBP-E1A inh = inhibitors of CtBP/E1A interaction. AlphaScreen GST-E1A/His-CtBP binding, 1536-well; stronger effect = lower value. actives 0.49% (n = 340,000). activity change, % (concentration not given with the values). AID 651724; in the data active means activity change below about -65%; inconclusive means mostly about -30% to -63%
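Steps: dispense buffer (Tris pH 8.0, NaCl 300 mM, TCEP 1 mM, BSA, Tween 20); add 5X protein mix (GST-E1A, His-CtBP, 125 nM each); pin 23 nL compound; 2 h at 37 °C, dark; add 5X beads (50 ug/mL); 1 h; read.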
RORg inh = blocks mouse ROR gamma transcriptional activity; P51450; Drosophila S2 Gal4-RORgamma UAS-luciferase reporter, 20 h; Potency, µM (highest dose often 53.6 µM), inactives show at the highest dose activity change, negative = inhibition, most hits filed as inhibitors; actives 5.4% (n = 310,000); AID 2551; further: potency means the concentration at half of the fitted maximal effect; nearly all actives have a fitted effect of over 60% in size
Target sequence (P51450 whole entry, looked up, the tested form may be a part): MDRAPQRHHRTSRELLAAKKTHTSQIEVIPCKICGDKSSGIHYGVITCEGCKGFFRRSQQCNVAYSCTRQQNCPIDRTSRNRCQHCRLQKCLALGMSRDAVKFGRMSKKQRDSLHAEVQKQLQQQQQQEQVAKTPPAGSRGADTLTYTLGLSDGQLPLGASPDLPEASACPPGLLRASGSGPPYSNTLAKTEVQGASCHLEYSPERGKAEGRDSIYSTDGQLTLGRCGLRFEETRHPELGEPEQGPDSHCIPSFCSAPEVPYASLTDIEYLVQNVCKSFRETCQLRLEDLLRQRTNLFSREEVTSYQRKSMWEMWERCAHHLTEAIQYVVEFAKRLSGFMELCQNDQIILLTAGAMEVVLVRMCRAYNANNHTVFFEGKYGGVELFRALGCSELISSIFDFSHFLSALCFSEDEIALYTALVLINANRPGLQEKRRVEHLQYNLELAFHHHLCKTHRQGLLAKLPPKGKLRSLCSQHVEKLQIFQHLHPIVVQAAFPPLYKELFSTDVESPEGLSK
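Drosophila Schneider cells stably carrying a metallothionein-driven Gal4 DBD–ROR gamma fusion and a UAS-Photinus luciferase reporter were exposed to compound for 1 hr, then induced with copper sulfate (700 uM final) for 20 hr at ambient temperature before luminescence reading.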
PKM2 act = PKM2 (human) enzyme activation. P14618. purified PKM2, Kinase-Glo ATP luminescence, activation; response scale: 0% is enzyme alone, no compound. Potency, µM (highest dose often 57.5 µM), for the others: top-dose activation, hits mostly activators. actives 0.34% (n = 260,000). AID 1631; further: potency means the concentration at half of the fitted maximal effect; nearly all actives have a fitted effect of over 55% in size
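Purified hPK-M2 (>95%) run at intermediate activity with 0.1 mM ADP and 0.5 mM PEP in 50 mM imidazole pH 7.2, KCl, MgCl2; 1 h room temperature. ATP formed read by Kinase-Glo luminescence; normalized to uninhibited and no-enzyme controls.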
Gal4-VP16 FLuc = counter-screen for ROR gamma inhibitors: Gal4-VP16 reporter; Drosophila S2 Gal4-VP16 UAS-luciferase, luminescence, 20 h; Potency, µM (doses to about 53.6 µM), inactives show at the highest dose activity, negative = inhibition, hits mostly inhibitors; actives 3.5% (n = 310,000);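 further: Gal4-VP16 expression switched on by copper sulfate through the metallothionein promoter; potency means the concentration at half of the fitted maximal effect; nearly all actives have a fitted effect of over 50% in size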
Active calls of the source: *; [ ] = another dose, or the depositor's remark. Hits are enriched below; roughly 5.6% of the tested compounds scored in any of these assays. Unless noted, the call rests on the fitted dose curve; in most records, active means well fitted curve in the direction sought with a large enough effect; inconclusive means small, poorly fitted or top-dose-only effect, or another doubt; inactive means no such curve, though single readings can be large; an effect the other way counts as inactive or inconclusive. On the % scale 0 is the no-effect control and ±100 the full control effect.

`S=C1NC(c2ccccc2)=CC(c2ccccc2)N1` (stereo not drawn) gave Six1-Eya2 inh 2, CtBP-E1A inh 0, RORg inh 3.5µM*, PKM2 act 2% and Gal4-VP16 FLuc 11µM*.
COc1ccc(-c2c(NC(=O)c3ccco3)oc3ccccc3c2=O)cc1OC was read as Six1-Eya2 inh 6, CtBP-E1A inh 7, RORg inh -4%, PKM2 act 1% and Gal4-VP16 FLuc -9%.
For CCC1(C)Cc2ccccc2C(=O)N1 (stereo not drawn) the results were Six1-Eya2 inh 0, RORg inh 0%, PKM2 act -2% and Gal4-VP16 FLuc 1%.
`Cc1cc(=O)[nH]c(SCC(=O)N(CCC#N)c2ccccc2)c1C#N` gave Six1-Eya2 inh 4, CtBP-E1A inh 9, RORg inh 3%, PKM2 act 1% and Gal4-VP16 FLuc -1%.
`C[C@H]1[C@H](C)CC[C@]2(C(=O)O)CC[C@]3(C)C(=CC[C@@H]4[C@@]5(C)C[C@@H](O)[C@H](O)C(C)(C)[C@@H]5CC[C@]43C)[C@H]12` gave Six1-Eya2 inh 5, RORg inh 10µM*, PKM2 act -4% and Gal4-VP16 FLuc inconclusive.
Screening CCOC(=O)c1ccc(N=c2sc(C(=O)OC)cc(=O)n2Cc2ccco2)cc1 returned Six1-Eya2 inh -1, CtBP-E1A inh 1, RORg inh inconclusive, PKM2 act 9% and Gal4-VP16 FLuc 8.9µM*.
Cc1ccccc1CN1CCN(c2ccc(S(=O)(=O)N3CCCC3)cn2)CC1 was read as Six1-Eya2 inh -1 and CtBP-E1A inh 9.
`COc1ccc(F)cc1S(=O)(=O)NCC1CCCO1` (stereo not drawn) gave Six1-Eya2 inh -2, CtBP-E1A inh 8, RORg inh -2%[1.91 µM], PKM2 act -7% and Gal4-VP16 FLuc -14%.
For O=C1c2cc(Br)ccc2N(Cc2ccc(Br)cc2)S(=O)(=O)C1c1cc(Cl)c(Cl)cc1[N+](=O)[O-] (stereo not drawn) the results were Six1-Eya2 inh -14 and CtBP-E1A inh -14.
Screening CC(C)CC(NC(N)=O)C(=O)OCC(=O)N(Cc1ccccc1)Cc1ccccc1 (stereo not drawn) returned Six1-Eya2 inh 4, CtBP-E1A inh 0, RORg inh 5%, PKM2 act -2% and Gal4-VP16 FLuc 0%.
Screening O=C(COC(=O)c1ccc(Cl)nc1)NCCc1ccc(F)cc1 returned Six1-Eya2 inh -2 and CtBP-E1A inh -14.
`C/C(=N\NC(=S)NCc1ccccc1)c1ccc2c(c1)OCCO2` gave Six1-Eya2 inh -8, RORg inh 2.8µM*, PKM2 act 0% and Gal4-VP16 FLuc 8.9µM*.
`Oc1oc(-c2ccccc2)nc1C=Nc1ccccc1` gave Six1-Eya2 inh -3, CtBP-E1A inh 9, RORg inh -15%, PKM2 act -8% and Gal4-VP16 FLuc inconclusive.
Screening CCOc1ccc(CCNC(=O)C2CC(=O)N(c3ccc4c(c3)OCCO4)C2)cc1OCC (stereo not drawn) returned Six1-Eya2 inh -6 and CtBP-E1A inh 2.
Screening CC(=O)c1c(C)nc(Nc2nc(C)c3cc(C)ccc3n2)nc1C returned Six1-Eya2 inh -4, CtBP-E1A inh 31, RORg inh 4µM*, PKM2 act -5% and Gal4-VP16 FLuc inconclusive.
`CN(C)CCCN(C(=O)c1ccc(S(=O)(=O)N2CCc3ccccc3C2)cc1)c1nc2c(F)cccc2s1` gave Six1-Eya2 inh -20, CtBP-E1A inh -28, RORg inh 4.5µM*, PKM2 act 1% and Gal4-VP16 FLuc -24%.
For COc1ccc(NC(=O)/C(C#N)=C/c2ccc(Sc3nncn3C)c([N+](=O)[O-])c2)cc1 the results were Six1-Eya2 inh -1, CtBP-E1A inh -16, RORg inh -40%, PKM2 act 25% and Gal4-VP16 FLuc 22µM*.
`CCCCCCSc1ccc([C@H]2N[C@@](C)(C(=O)OC)[C@H]3C(=O)N(CC)C(=O)[C@@H]23)cc1` gave Six1-Eya2 inh -4 and CtBP-E1A inh 1.
For CN(C)S(=O)(=O)c1ccc(C(=O)NCCC(=O)N2CCCC2)cc1 the results were Six1-Eya2 inh 6, CtBP-E1A inh 10, RORg inh -36% and Gal4-VP16 FLuc 22%.
O=C(CSc1nncs1)Nc1nnc(-c2ccccc2)o1 was read as Six1-Eya2 inh inconclusive, CtBP-E1A inh -22, RORg inh 11µM*, PKM2 act -13% and Gal4-VP16 FLuc inconclusive.
For C/C(=N\NC(=S)Nc1c(C)cccc1C)c1ccc(O)cc1 the results were Six1-Eya2 inh -3, CtBP-E1A inh -4, RORg inh 8.9µM*, PKM2 act 0% and Gal4-VP16 FLuc inconclusive.
`COc1ccccc1NC1CCCCC1NS(=O)(=O)c1ccccc1` (stereo not drawn) gave Six1-Eya2 inh -21, CtBP-E1A inh -25, RORg inh -16% and Gal4-VP16 FLuc 11%.
C=CCN(CC=C)c1ccc(N2C(=O)C3CCCCC3C2=O)cc1[N+](=O)[O-] (stereo not drawn) was read as Six1-Eya2 inh -12, CtBP-E1A inh -8, RORg inh -35%, PKM2 act -2% and Gal4-VP16 FLuc 22µM*.
For CN1/C(=C\C(=O)c2ccco2)C(C)(C)c2ccccc21 the results were Six1-Eya2 inh 4, CtBP-E1A inh 14, RORg inh inconclusive, PKM2 act -3% and Gal4-VP16 FLuc 10µM*.
Screening Cc1cccc(OCCCOc2cccc3cccnc23)c1C returned Six1-Eya2 inh 13, CtBP-E1A inh 7, RORg inh 13µM*, PKM2 act 0% and Gal4-VP16 FLuc inconclusive.
CC(=O)c1ccc(OC(=O)c2nc(-c3ccccc3)oc2C)cc1 was read as Six1-Eya2 inh -1, CtBP-E1A inh 14, RORg inh inconclusive, PKM2 act 3% and Gal4-VP16 FLuc 24%.
O=C(N/N=C/c1ccco1)c1cccc(N2Cc3ccccc3C2)c1 was read as Six1-Eya2 inh -22, CtBP-E1A inh -4, RORg inh 13%, PKM2 act 5% and Gal4-VP16 FLuc 6%.
Screening Cc1ccc(Cn2c(O)c(N=O)c3ccccc32)cc1 returned Six1-Eya2 inh -4, CtBP-E1A inh -6, RORg inh -23%, PKM2 act 1% and Gal4-VP16 FLuc inconclusive.
Screening CC1CC(C)CN(C(=O)c2ccc3c(=O)n(Cc4ccc5c(c4)OCO5)c(=S)[nH]c3c2)C1 (stereo not drawn) returned Six1-Eya2 inh -1, CtBP-E1A inh -2, RORg inh 3.5µM*, PKM2 act 1% and Gal4-VP16 FLuc 10µM*.
Screening CN(Cc1ccccc1)C(=O)c1[nH]cnc1C(=O)Nc1ccc(Cl)cc1 returned Six1-Eya2 inh -2 and CtBP-E1A inh 2.
`Cc1cccc(C)c1NC(=O)CNC(=O)C(C)N(C)CC(=O)Nc1ccc(F)cc1` (stereo not drawn) gave Six1-Eya2 inh 6 and CtBP-E1A inh 12.
For O=C(Nc1ccncc1)c1cc([N+](=O)[O-])ccc1Cl the results were RORg inh 8.9µM*, PKM2 act 0% and Gal4-VP16 FLuc inconclusive.
`CC(C)c1ccc(NC(=O)C2(C)Cc3c(-c4cccc(C(F)(F)F)c4)ccnc3O2)cc1` (stereo not drawn) gave Six1-Eya2 inh -4 and CtBP-E1A inh -7.
Screening O=C1NC(=S)N(c2cccc(Cl)c2)C12CCCCC2 returned Six1-Eya2 inh -2, CtBP-E1A inh -1, RORg inh 13µM*, PKM2 act -3% and Gal4-VP16 FLuc inconclusive.
